Assay outcomes deposited in PubChem BioAssay by The Scripps Research Institute Molecular Screening Center.
A selection: hits, their analogues and other compounds. The true share with any hit is near 4.1%.
DAX1 inh-1: inhibitors of human orphan nuclear receptor DAX1 (NR0B1); inhibition, % at 6.75 µM; hit rate 0.99% among 340,000; AID 504766; HEK293 Gal4-DAX1 luciferase reporter, luminescence;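 active = inhibition above the mean over all tested compounds plus 3 SD, cut at about 4.2% in these data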;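 also: 0% = DAX1-transfected cells with DMSO and 100% = empty-vector control cells with DMSO; inhibition shows as a rise in luminescence from relieved DAX1 repression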
Target sequence (P51843 207-470 limits assumed): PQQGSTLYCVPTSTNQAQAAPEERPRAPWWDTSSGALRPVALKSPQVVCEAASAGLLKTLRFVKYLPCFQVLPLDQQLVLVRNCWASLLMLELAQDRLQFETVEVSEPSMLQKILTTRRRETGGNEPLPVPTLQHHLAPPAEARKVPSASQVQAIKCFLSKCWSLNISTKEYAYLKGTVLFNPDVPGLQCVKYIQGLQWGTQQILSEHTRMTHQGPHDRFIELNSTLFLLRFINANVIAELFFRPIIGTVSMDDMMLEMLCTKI
hcDAF12 agonist: H. contortus DAF-12 activation, primary screen; HEK293 hcDAF-12 lit1-tk-luc reporter, luminescence; 0% DMSO, 100% Δ7-dafachronic acid; activation, % at 6.8 µM; hit rate 1.4% among 370,000;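 active = activation above the mean of all tested compounds plus 3 SD, cut at about 5.5% in these data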;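 also: 100% = response to 3 µM Δ7-dafachronic acid high control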
DAX1 inh-2: blocks DAX1 repression of SF-1 activated StAR promoter. HEK293T StAR-luciferase reporter, SF-1/DAX-1 repression relief. inhibition, % at 6.8 µM. hit rate 1.1% among 370,000;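 active = inhibition above the mean over all tested compounds plus 3 SD, cut at about 3.6% in these data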;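 also: 0% = DAX-1 cells with DMSO and 100% = cells lacking DAX-1 with DMSO; higher inhibition means more luminescence from relief of DAX-1 repression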
ssDAF12 agonist: activates DAF-12 receptor from parasite S. stercoralis. activation, % at 6.8 µM. HEK293 ssDAF-12/GRIP1 lit1-tk-luc reporter, luminescence; % of 3 µM dafachronic acid response. hit rate 1% among 370,000. AID 652126;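 active = activation above the mean over all tested compounds plus 3 SD, cut at about 0.9% in these data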;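 also: 0% = DMSO-only wells and 100% = 3 µM delta7-dafachronic acid wells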
hgDAF-12 ag: activates the H. glycines DAF-12 receptor ligand-binding domain; HEK293 GAL4-hgDAF12 UAS-luciferase reporter, agonist luminescence; normalized to butyrate control; activation, % at 6.8 µM; hit rate 1.8% among 370,000; AID 687014;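 active = activation above a cutoff set at the mean of all screened compounds plus 3 SD, cut at about 10% in these data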;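 also: 0% = DMSO wells and 100% = sodium butyrate wells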
DAX1 inh confirm: NR0B1 (human) inhibition, confirmation. HEK293T StAR-promoter luciferase reporter, SF-1/DAX-1 repression. shares compounds with DAX1 inh-2. AID 652134. inhibition, % at 6.8 µM. hit rate 87% among 2,400;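 active = inhibition above the average of every tested compound plus 3 SD, cut at about 3.8% in these data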;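 also: 0% = DAX-1 cells with DMSO and 100% = no DAX-1 control cells with DMSO; active compounds raise luminescence by relieving repression of the StAR reporter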
SF1 mutant ctr: nonselective inhibitor or artifact in SF-1 mutant DAX1 counter-screen; shares compounds with DAX1 inh-2; HEK293 StAR-luciferase, SF-1 AF2 mutant, luminescence; inhibition, % at 6.8 µM; hit rate 78% among 2,400; AID 652136;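 active = inhibition above the mean of all tested compounds plus 3 SD, cut at about 3% in these data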;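 also: 0% = DAX-1 transfected cells with DMSO and 100% = cells without DAX-1 with DMSO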
LXR ag: LXR-beta agonism as hcDAF-12 counter-screen. shares compounds with hcDAF12 agonist. activation, % at 6.8 µM. HEK293 Gal4-LXR tk-luc reporter, luminescence, 24 h; normalized: DMSO 0%, positive control 100%. 3,400 tested, under 10 active. AID 743027;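 active = mean percent activation of the reporter above a cutoff set as the average over tested compounds plus their standard deviation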
Target sequence (P55055 whole entry, looked up, the tested form may be a part): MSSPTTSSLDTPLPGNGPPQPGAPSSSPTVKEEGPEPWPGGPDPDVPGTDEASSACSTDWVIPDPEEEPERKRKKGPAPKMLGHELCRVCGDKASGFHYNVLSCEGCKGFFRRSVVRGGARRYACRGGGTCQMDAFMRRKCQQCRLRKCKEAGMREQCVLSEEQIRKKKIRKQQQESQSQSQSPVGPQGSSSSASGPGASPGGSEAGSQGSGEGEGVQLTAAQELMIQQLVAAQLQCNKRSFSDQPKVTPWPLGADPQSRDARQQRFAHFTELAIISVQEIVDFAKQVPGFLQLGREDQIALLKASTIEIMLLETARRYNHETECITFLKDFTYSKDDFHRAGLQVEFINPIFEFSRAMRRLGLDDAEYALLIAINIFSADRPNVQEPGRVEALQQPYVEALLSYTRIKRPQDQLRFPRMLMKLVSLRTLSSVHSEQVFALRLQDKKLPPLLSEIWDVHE
hcDAF12 ag: confirmation of H. contortus DAF-12 agonists. shares compounds with hcDAF12 agonist. HEK293 hcDAF-12 lit1-tk-luc reporter, luminescence; % of Δ7-dafachronic acid response. activation, % at 6.8 µM. hit rate 61% among 3,400;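 active = mean activation across triplicate tests above the threshold derived from the earlier primary screen, cut at about 5.5% in these data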;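 also: 0% = DMSO only wells and 100% = 3 µM Δ7-dafachronic acid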
hgDAF12 ag: confirmation of H. glycines DAF-12 agonists; AID 743050; hit rate 80% among 3,300; HEK293 GAL4-hgDAF12 luciferase reporter, agonist mode; percent of butyrate response; activation, % at 6.8 µM; shares compounds with hgDAF-12 ag;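 active = mean activation over triplicate wells above the hit cutoff derived from the earlier primary screen, cut at about 11% in these data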;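 also: 0% = DMSO low control and 100% = 2 mM sodium butyrate high control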
LXRb DAF12 ctr: activates human LXR-beta, counter-screen for DAF-12 agonists; activation, % at 6.8 µM; 3,300 tested, under 10 active; AID 743051; shares compounds with hgDAF-12 ag; HEK293 Gal4-LXR luciferase reporter, 24 h;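 active = mean activation of the triplicate above a set limit carried over from the primary screen, none filed active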
Active calls of the source: *; . = not tested or not shown.

SMILES	DAX1 inh-1	hcDAF12 agonist	DAX1 inh-2	ssDAF12 agonist	hgDAF-12 ag	LXR ag	hcDAF12 ag	others
COC(=O)[C@]12C[C@H](CC(=O)NCc3ccc(OC)c(OC)c3)C(=O)N(CCC3=CCCCC3)C1=C[C@H](C(C)(C)C)O[C@@H]2C	.	-2	-1	-1	0	.	.
Cc1cc2cc3c(cc2n2c(SCC(=O)Nc4nc(-c5ccccc5)cs4)nnc12)OCO3	.	-2	.	-2	0	.	.
Cc1ccc(NC(=O)c2cc(C(=O)Nc3ccc(C)cc3)n(C)n2)cc1	3	3	0	-1	2	.	.
COc1ccc2oc(-c3ccccc3)cc(=O)c2c1	.	7.6*	5.8*	1.1*	13*	2	8.5*	DAX1 inh confirm=13*;SF1 mutant ctr=5.4*;hgDAF12 ag=16*;LXRb DAF12 ctr=1
CN(c1ccc(O)cc1)c1nc(-c2cccs2)cs1	1	5	7.7*	1	19*	.	.	DAX1 inh confirm=8.7*;SF1 mutant ctr=3.6*;hgDAF12 ag=14*;LXRb DAF12 ctr=1
COC(=O)CCC(=O)OC1(C)C(=O)C=C2C=C(C3CC3)N(CCc3ccccn3)C=C2C1=O (stereo not drawn)	1	-1	0	-1	0	.	.
COc1ccc(-c2cc(=O)c3cc(OC)ccc3o2)cc1	3	8.1*	9.0*	0	20*	2	7.2*	DAX1 inh confirm=9.7*;SF1 mutant ctr=1;hgDAF12 ag=20*;LXRb DAF12 ctr=1
C=CCc1ccccc1OCC(O)CNC(C)C (stereo not drawn)	0	-1	1	0	-1	.	.
Oc1ccc(Nc2ccccc2F)c2cccnc12	.	3	.	0	3	.	.
Brc1ccccc1C1Cc2nnccc2CN1 (stereo not drawn)	.	-2	0	-1	-4	.	.
Cc1ccc(CNc2ccc3c(c2)nc(C)n3C)cc1	2	16*	3	1.3*	16*	1	6.4*	hgDAF12 ag=17*;LXRb DAF12 ctr=1
COC(=O)[C@]12C[C@H](CC(=O)NCc3ccc(OC)c(OC)c3)C(=O)N(Cc3ccco3)C1=C[C@H](C(C)C)O[C@@H]2C1CC1	.	-2	1	-1	3	.	.
O=C(CSc1ccccn1)N1CCc2ccccc21	1	2	6.9*	0	16*	.	.	DAX1 inh confirm=12*;SF1 mutant ctr=5.7*;hgDAF12 ag=14*;LXRb DAF12 ctr=1
O=C(/C=C/Nc1ccccc1F)c1ccc(Br)cc1	4	12*	5.2*	1.5*	17*	2	14*	DAX1 inh confirm=14*;SF1 mutant ctr=8.4*;hgDAF12 ag=23*;LXRb DAF12 ctr=1
NC(=O)c1ccccc1N/C=C/C(=O)c1ccc(Cl)cc1Cl	-1	8.1*	6.3*	0	16*	1	8.2*	DAX1 inh confirm=17*;SF1 mutant ctr=7.6*;hgDAF12 ag=17*;LXRb DAF12 ctr=1
CC(C)(C)NC(=O)c1ccncc1	-1	-2	0	-1	-2	.	.
COC(=O)C1=C(C)N(Cc2ccccc2C(F)(F)F)C(=NCC2CC2)NC1c1ccc(C(F)(F)F)cc1 (stereo not drawn)	.	-1	0	0	1	.	.
Cc1ccc(Cn2cc(COC(=O)Nc3ccc(F)cc3)nn2)cc1	.	0	0	-1	4	.	.
O=C(O)CCCCN1C(=O)C=CC1=O	.	-2	0	-1	0	.	.
Cc1cc(N/C=C/C(=O)c2ccccc2)ccc1Br	1	9.8*	3	2.8*	14*	2	18*	hgDAF12 ag=24*;LXRb DAF12 ctr=1
Cn1ccnc1SCC(=O)N1CCc2ccccc21	2	3	5.5*	0	20*	.	.	DAX1 inh confirm=7.1*;SF1 mutant ctr=5.6*;hgDAF12 ag=9;LXRb DAF12 ctr=0
Cc1ccc(S(=O)(=O)N2CCCc3nc(-c4ccccc4)ccc32)cc1	.	-1	-1	-1	1	.	.
COc1ccc(CCN2CCCC(CN(C)C(=O)c3ccoc3)C2)cc1 (stereo not drawn)	0	7.2*	10*	0	13*	0	2	DAX1 inh confirm=8.8*;SF1 mutant ctr=5.5*
O=C(NN=Cc1ccc(Cl)cc1Cl)c1ccccc1	3	3	5.5*	1	17*	.	.	DAX1 inh confirm=11*;SF1 mutant ctr=5.8*;hgDAF12 ag=16*;LXRb DAF12 ctr=1
O=C(NCCc1ccc(Cl)cc1)c1ccc2nc[nH]c2c1	2	-1	0	-2	3	.	.
SMILES	DAX1 inh-1	hcDAF12 agonist	DAX1 inh-2	ssDAF12 agonist	hgDAF-12 ag	LXR ag	hcDAF12 ag	others
C/C(=N/NC(=O)c1ccoc1C)c1cccc(NC(=O)C(F)(F)F)c1	2	3	6.0*	1	15*	.	.	DAX1 inh confirm=6.3*;SF1 mutant ctr=2;hgDAF12 ag=6;LXRb DAF12 ctr=0
CCOC(=O)c1sc2nc3c(cc2c1N)COC(C)(CC)C3 (stereo not drawn)	2	9.3*	4.8*	0	14*	2	6.1*	DAX1 inh confirm=14*;SF1 mutant ctr=6.0*;hgDAF12 ag=18*;LXRb DAF12 ctr=1
N/C(=N\OC(=O)c1ccc2ccccc2c1)c1ccncc1	5.2*	7.1*	5.2*	1.1*	17*	1	4	DAX1 inh confirm=10*;SF1 mutant ctr=6.2*;hgDAF12 ag=14*;LXRb DAF12 ctr=1
O=C(Nc1ccc(C(F)(F)F)cc1)OC1CC2CC1[C@H]1CCCCN1C2 (stereo partly drawn)	.	-1	-1	-1	3	.	.
Cc1ccc(CNc2nc3ccccc3n2C)cc1	3	16*	3	3.6*	21*	2	16*	hgDAF12 ag=20*;LXRb DAF12 ctr=1
O=C(Nc1n[nH]c(=S)s1)c1ccc2ccccc2c1	1	3	16*	0	14*	.	.	DAX1 inh confirm=13*;SF1 mutant ctr=6.3*;hgDAF12 ag=13*;LXRb DAF12 ctr=1
O=C(Nc1nc(-c2nc3ccccc3s2)cs1)C1CC1	1	5	8.8*	0	23*	.	.	DAX1 inh confirm=13*;SF1 mutant ctr=6.4*;hgDAF12 ag=15*;LXRb DAF12 ctr=1
CN(C)c1ccc(N=Nc2cccc3ccoc23)cc1	6.5*	16*	3	1.6*	19*	1	9.0*	hgDAF12 ag=20*;LXRb DAF12 ctr=1
Cc1cccc(-c2cccc3c4c([nH]c23)[C@@H]2C[C@H]3[C@@H](CN2CC4)[C@H](C)ON3C)c1	.	2	-1	-1	0	.	.
c1ccc(-c2noc(-c3ccc4c(c3)OCO4)n2)cc1	4	6.3*	5.0*	1.2*	22*	.	.	DAX1 inh confirm=18*;SF1 mutant ctr=7.7*;hgDAF12 ag=19*;LXRb DAF12 ctr=1
N/C(=N\OC(=O)/C=C/c1ccccc1)c1ccccn1	1	7.0*	5.9*	1	13*	1	3	DAX1 inh confirm=11*;SF1 mutant ctr=6.6*;hgDAF12 ag=14*;LXRb DAF12 ctr=1
O=C(NC1=NCCS1)c1sc2ccccc2c1Cl	1	11*	4.7*	1.1*	21*	1	9.7*	DAX1 inh confirm=12*;SF1 mutant ctr=7.4*;hgDAF12 ag=15*;LXRb DAF12 ctr=1
Cc1cc(C(=O)CSc2nc3ccc(Cl)cc3[nH]2)c(C)n1C	0	1	0	-1	-2	.	.
CCOc1ccc2nc(NC(=O)Cn3c(C)csc3=O)sc2c1	0	0	3	-1	1	.	.
